High-throughput results as filed in PubChem.
GLD-1 TGE inh: GLD-1-TGE RNA interaction inhibition (C. elegans); purified GLD-1 + fluorescein TGE RNA, fluorescence polarization; inhibition, % at 5.96 µM; 320,000 tested, 0.44% active; AID 2280;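 active = percent inhibition above a per-plate cutoff, the plate mean of test compounds plus 3 SD, cut at about 30% in these data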;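 note: 0% = DMSO wells with GLD-1 and probe and 100% = wells lacking GLD-1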
Target sequence (Q17339 whole entry, looked up): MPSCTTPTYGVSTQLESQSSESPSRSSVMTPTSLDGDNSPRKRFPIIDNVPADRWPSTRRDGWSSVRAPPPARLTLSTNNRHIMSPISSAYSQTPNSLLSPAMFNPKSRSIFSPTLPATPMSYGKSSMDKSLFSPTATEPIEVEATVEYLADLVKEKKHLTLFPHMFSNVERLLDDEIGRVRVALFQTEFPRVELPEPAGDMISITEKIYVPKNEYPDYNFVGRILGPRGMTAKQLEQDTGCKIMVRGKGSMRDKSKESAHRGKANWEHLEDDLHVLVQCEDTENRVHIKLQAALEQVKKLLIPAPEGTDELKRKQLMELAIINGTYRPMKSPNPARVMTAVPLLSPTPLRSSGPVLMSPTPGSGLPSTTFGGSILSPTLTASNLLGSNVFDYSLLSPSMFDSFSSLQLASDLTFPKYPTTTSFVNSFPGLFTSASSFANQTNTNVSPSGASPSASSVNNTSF
Mcl1 Bid PPI: Mcl-1/Bid interaction inhibition; Q07820; 220,000 tested, 0.97% active; inhibition, % at 21.7 µM; AID 1021; TR-FRET Mcl-1/Bid-Dy647 peptide binding, 1536-well;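 active = compounds that cut the binding signal by more than half at the single screening dose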;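 note: His-tagged Mcl-1 with europium anti-His antibody binding Bid BH3 peptide; 0% = Mcl-1 plus peptide wells and 100% = peptide-only wells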
Mcl1-Noxa inh: Mcl-1/Noxa interaction inhibition. Q07820. TR-FRET Mcl-1/Noxa peptide binding, 2 h. AID 1022. 220,000 tested, 1.5% active. inhibition, % at 21.7 µM;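 active = compounds that cut the protein-peptide binding signal by more than 50% relative to plate controls in a single-dose test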;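 note: His-tagged Mcl-1 with rhodamine Noxa BH3 peptide and terbium anti-His antibody; 0% = Mcl-1 plus Noxa peptide wells and 100% = peptide-only wells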
Bcl-xL primary: Bcl-xL (human) inhibition | Q07817 | GST-Bcl-xL / FITC-Bim BH3 peptide fluorescence polarization | inhibition, % at 10.9 µM | 320,000 tested, 0.7% active | AID 2129;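 active = inhibition above the mean of all tested compounds plus 3 SD, cutoff set per campaign, cut at about 30% in these data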;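 note: 0% = DMSO wells and 100% = unlabeled Bim-BH3 peptide competitor; inhibitors lower millipolarization by displacing the labeled peptide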
Target sequence (Q07817 whole entry, looked up): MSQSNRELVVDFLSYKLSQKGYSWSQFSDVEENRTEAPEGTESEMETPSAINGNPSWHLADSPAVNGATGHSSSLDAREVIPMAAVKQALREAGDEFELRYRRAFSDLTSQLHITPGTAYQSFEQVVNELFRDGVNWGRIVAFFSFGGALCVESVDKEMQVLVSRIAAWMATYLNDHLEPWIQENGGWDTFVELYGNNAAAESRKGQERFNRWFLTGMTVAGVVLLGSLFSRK
Bim-Mcl-1: inhibitors of Bim-Mcl-1 interaction, human | Q07820 | Bead-based flow cytometry, Bim peptide-Mcl-1 binding | inhibition, % at 10 µM | 190,000 tested, 0.1% active | AID 1009; in the data active = inhibition above about 40%;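 note: 0% = no compound tracer wells and 100% = peptide blocker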
MCL1-BIM inh: MCL1-BIM-BH3 interaction inhibition (human) | Q07820 | GST-MCL1 / FITC-Bim-BH3 fluorescence polarization | inhibition, % at 10.9 µM | 320,000 tested, 0.68% active;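 active = inhibition above the mean inhibition of all tested compounds plus 3 SD, set per campaign, cut at about 40% in these data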;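 note: 0% = DMSO wells and 100% = unlabeled Bim-BH3 peptide control; higher means more loss of mP so more displacement of Bim peptide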
Bcl-xL conf: Bcl-xL (human) inhibition, MCL1 counter-screen confirmation; 1,700 tested, 54% active; inhibition, % at 10.9 µM; shares compounds with MCL1-BIM inh; AID 2166; GST-Bcl-xL / FITC-Bim BH3 peptide FP binding;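 active = inhibition above a cutoff equal to the mean inhibition of all tested compounds plus 3 SD, cut at about 30% in these data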;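 note: 0% = DMSO wells and 100% = unlabeled Bim BH3 control peptide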
MCL1 BIM confirm: MCL1-BIM-BH3 interaction inhibition, confirmation; shares compounds with MCL1-BIM inh; GST-MCL1 / FITC-Bim-BH3 fluorescence polarization; inhibition, % at 10.9 µM; 1,700 tested, 61% active; AID 2168;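 active = inhibition above the average of all tested compounds plus 3 SD, cut at about 40% in these data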;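 note: 0% = DMSO wells and 100% = unlabeled Bim-BH3 control peptide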
Active calls of the source: *. A selection: hits, their analogues and other compounds. The true share with any hit is near 2.3%.

What do the screens show for `N#CC1=C(N)Oc2cc(O)c(Cl)cc2C1c1ccccc1F` (configuration not stated)?
GLD-1 TGE inh: 59*; Bcl-xL primary: 78*; MCL1-BIM inh: 57*; Bcl-xL conf: 91*; MCL1 BIM confirm: 118*

How did O=C(O)CN1C(=O)/C(=C\c2cc([N+](=O)[O-])ccc2OCc2ccccc2Cl)SC1=S do in these assays?
GLD-1 TGE inh: 4; Bcl-xL primary: 3; MCL1-BIM inh: 51*; Bcl-xL conf: 22; MCL1 BIM confirm: 47*

How did O=C(Nc1ccc2c(c1)OCO2)c1cnn2c(C(F)(F)F)cc(-c3ccco3)nc12 do in these assays?
GLD-1 TGE inh: 4; Mcl1 Bid PPI: -11; Mcl1-Noxa inh: 5; Bcl-xL primary: 2; Bim-Mcl-1: -2; MCL1-BIM inh: 6

How did CCOc1ccc(/C=C2\CCCc3c2nc2ccccc2c3C(=O)O)cc1OC do in these assays?
GLD-1 TGE inh: 150*; Bcl-xL primary: 176*; MCL1-BIM inh: active; Bcl-xL conf: 183*; MCL1 BIM confirm: active

Results for Cc1ccc(NC2=CC(=O)C(=O)c3ccccc32)c(C)c1 ?
GLD-1 TGE inh: 9; Bcl-xL primary: 1; MCL1-BIM inh: 4

What do the screens show for `CCC(=O)OC1(C)C(=O)C=C2C=C(CCCC(=O)OC)OC=C2C1=O` (configuration not stated)?
GLD-1 TGE inh: 46*; Bcl-xL primary: 70*; MCL1-BIM inh: 86*; Bcl-xL conf: 41*; MCL1 BIM confirm: 75*

Results for C#CCN1C(=O)S/C(=C\c2ccc(-c3ccc(C(=O)O)cc3C)o2)C1=O ?
GLD-1 TGE inh: -3; Bcl-xL primary: 15; MCL1-BIM inh: 66*; Bcl-xL conf: 1; MCL1 BIM confirm: 15

What do the screens show for `c1ccc(C2Nc3cccc4cccc(c34)N2)cc1`?
GLD-1 TGE inh: 13; Bcl-xL primary: 39*; MCL1-BIM inh: 52*; Bcl-xL conf: 40*; MCL1 BIM confirm: 55*

Results for CCC1(C)NC(=O)N(CC(=O)Nc2sc3c(c2C(=O)OC)CCCCC3)C1=O (configuration not stated) ?
GLD-1 TGE inh: 3; Mcl1 Bid PPI: -20; Mcl1-Noxa inh: 8; Bcl-xL primary: 1; Bim-Mcl-1: -3; MCL1-BIM inh: -5

What do the screens show for `COC(=O)N/N=C/c1cc(N=Nc2ccccc2)ccc1O`?
GLD-1 TGE inh: 7; Mcl1 Bid PPI: -15; Mcl1-Noxa inh: -14; Bcl-xL primary: 3; MCL1-BIM inh: 7

What do the screens show for `COC(=O)C1=COC(C)C2CN3CCc4c([nH]c5ccccc45)C3CC12` (configuration not stated)?
GLD-1 TGE inh: 48*; Mcl1 Bid PPI: -30; Mcl1-Noxa inh: 9; Bcl-xL primary: 89*; Bim-Mcl-1: 25; MCL1-BIM inh: 91*; Bcl-xL conf: 62*; MCL1 BIM confirm: 80*

What do the screens show for `C[C@H]1CN([C@@H](C)CO)C(=O)c2cc(NC(=O)C3CCCCC3)ccc2O[C@H]1CN(C)C(=O)Nc1ccc2c(c1)OCO2`?
GLD-1 TGE inh: 4

Results for Cc1cccc(C)c1OCC1CNC(=O)O1 (configuration not stated) ?
GLD-1 TGE inh: 3; Bcl-xL primary: 3; MCL1-BIM inh: -4

How did COc1ccc(CC(=O)NCc2ccc3c(c2)cc(C)n3C)cc1OC do in these assays?
GLD-1 TGE inh: 6; Mcl1 Bid PPI: -46; Mcl1-Noxa inh: 7; Bcl-xL primary: 3; Bim-Mcl-1: 1; MCL1-BIM inh: -1

What do the screens show for `Cc1nc2ccccn2c1C(=O)N/N=C/c1ccc([N+](=O)[O-])o1`?
GLD-1 TGE inh: 6; Mcl1 Bid PPI: -52; Mcl1-Noxa inh: 39; Bcl-xL primary: 23; Bim-Mcl-1: -2; MCL1-BIM inh: 41*; Bcl-xL conf: 24; MCL1 BIM confirm: 54*

How did O=C1/C(=C/c2cccc(Cl)c2)CSc2sccc21 do in these assays?
GLD-1 TGE inh: 3; Mcl1 Bid PPI: -6; Mcl1-Noxa inh: 7; Bcl-xL primary: 6; MCL1-BIM inh: 56*; Bcl-xL conf: 9; MCL1 BIM confirm: 5

How did O=C(O)CCCN1C(=O)/C(=C/C=C/c2ccco2)SC1=S do in these assays?
GLD-1 TGE inh: 2; Mcl1 Bid PPI: 34; Mcl1-Noxa inh: 94*; Bcl-xL primary: 46*; MCL1-BIM inh: 80*; Bcl-xL conf: 25; MCL1 BIM confirm: 31

Results for Cc1ccc(-c2[nH]c(=O)n3ccncc23)s1 ?
GLD-1 TGE inh: 28; Mcl1 Bid PPI: -90; Mcl1-Noxa inh: 9; Bcl-xL primary: 58*; Bim-Mcl-1: 2; MCL1-BIM inh: 57*; Bcl-xL conf: 66*; MCL1 BIM confirm: 91*

Results for Cc1c(NCc2nc3ccccc3[nH]2)c(=O)n(-c2ccccc2)n1C ?
GLD-1 TGE inh: -4; Mcl1 Bid PPI: -58; Mcl1-Noxa inh: -28; Bcl-xL primary: 1; Bim-Mcl-1: 0; MCL1-BIM inh: 55*; Bcl-xL conf: 41*; MCL1 BIM confirm: 55*

Results for O=C(COc1cccc2ccccc12)N/N=C/c1ccccc1OCc1ccc(C(=O)O)cc1 ?
GLD-1 TGE inh: -4; Mcl1 Bid PPI: -27; Mcl1-Noxa inh: 33; Bcl-xL primary: 8; Bim-Mcl-1: -1; MCL1-BIM inh: 49*; Bcl-xL conf: 6; MCL1 BIM confirm: 39

Results for CCOc1ccc(C2C([N+](=O)[O-])=C(C)N(C)C(=O)N2C)cc1OC (configuration not stated) ?
GLD-1 TGE inh: 3; Mcl1 Bid PPI: -31; Mcl1-Noxa inh: 9; Bcl-xL primary: -2; Bim-Mcl-1: 2; MCL1-BIM inh: -1

What do the screens show for `Cc1ccc(SC(C)C(=O)Nc2ccccc2-c2ccccc2)cc1` (configuration not stated)?
GLD-1 TGE inh: -3; Mcl1 Bid PPI: 3; Mcl1-Noxa inh: 10; Bcl-xL primary: 3; Bim-Mcl-1: -1; MCL1-BIM inh: 0

How did CCOC(=O)C1(C)NC(c2ccc(OC)c(OC)c2)C2C(=O)N(CC)C(=O)C21 (configuration not stated) do in these assays?
GLD-1 TGE inh: -1; Mcl1 Bid PPI: 3; Mcl1-Noxa inh: 6; Bcl-xL primary: 5; Bim-Mcl-1: -1; MCL1-BIM inh: -1

Results for CC(C)Oc1ccc(CC(=O)NNC(=S)Nc2ccccc2)cc1 ?
GLD-1 TGE inh: 0; Mcl1 Bid PPI: -143; Mcl1-Noxa inh: -48; Bcl-xL primary: 7; MCL1-BIM inh: 186*; Bcl-xL conf: -29; MCL1 BIM confirm: -53

What do the screens show for `O=C(COc1ccc(S(=O)(=O)N2CCOCC2)cc1Cl)N1CCCC1`?
GLD-1 TGE inh: 6; Bcl-xL primary: 0; MCL1-BIM inh: -5
